Screen size: about 5,500 compounds; about 2,000 (36%) were called active. About 18% were inconclusive and are not listed. Rule as the data show it: active = normalized growth mostly below about 0.91 (no sharp cut-off); inconclusive = no clear call, values can overlap the other calls; inactive = mostly above about 0.92. This is one part of the list.
Assay: chemical genetic growth profiling, strain panel (AID 1159580);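 also: tested at 20 µM; growth read once vehicle control cultures reached saturation at 30 °C; 1 = growth at the plate median or of vehicle wells; lower values mean less growth of the strain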
Details: growth OD

Measured: normalized growth

O=C(O)CC(CC(=O)O)c1ccc(C(F)(F)F)cc1
inactive: S. cerevisiae deletion strains, locus YAL013W, strain DEP1, active compounds read low 0.994 | S. cerevisiae deletion strains, locus YBR229C, strain ROT2, active compounds read low 1 | S. cerevisiae deletion strains, locus YCL061C, strain MRC1, active compounds read low 0.981 | S. cerevisiae deletion strains, locus YDL101C, strain DUN1, active compounds read low 0.999 | S. cerevisiae deletion strains, locus YDR150W, strain NUM1, active compounds read low 0.938 | S. cerevisiae deletion strains, locus YEL061C, strain CIN8, active compounds read low 1.01 | S. cerevisiae deletion strains, locus YGR078C, strain PAC10, active compounds read low 0.993 | S. cerevisiae deletion strains, locus YGR229C, strain SMI1, active compounds read low 0.985 | S. cerevisiae deletion strains, locus YHR030C, strain SLT2, active compounds read low 1.03 | S. cerevisiae deletion strains, locus YHR087W, strain rtc3, active compounds read low 1 | S. cerevisiae deletion strains, locus YJR043C, strain POL32, active compounds read low 0.991 | S. cerevisiae deletion strains, locus YJR075W, strain HOC1, active compounds read low 0.993 | S. cerevisiae deletion strains, locus YKL190W, strain CNB1, active compounds read low 1 | S. cerevisiae deletion strains, locus YLR039C, strain RIC1, active compounds read low 1.02 | S. cerevisiae deletion strains, locus YLR058C, strain SHM2 (second series), active compounds read low 0.999 | S. cerevisiae deletion strains, locus YLR085C, strain ARP6, active compounds read low 1.02 | S. cerevisiae deletion strains, locus YLR262C, strain YPT6, active compounds read low 1.01 | S. cerevisiae deletion strains, locus YML094W, strain GIM5, active compounds read low 1.02 | S. cerevisiae deletion strains, locus YMR219W, strain ESC1, active compounds read low 0.999 | S. cerevisiae deletion strains, locus YMR263W, strain SAP30, active compounds read low 0.993 | S. cerevisiae deletion strains, locus YNL153C, strain GIM3, active compounds read low 0.99 | S. cerevisiae deletion strains, locus YNL298W, strain CLA4 (second series), active compounds read low 1.04 | S. cerevisiae deletion strains, locus YNL322C, strain KRE1, active compounds read low 1.01 | S. cerevisiae deletion strains, locus YNR030W, strain Alg12, active compounds read low 1.02 | S. cerevisiae deletion strains, locus YPL055C, strain LGE1, active compounds read low 0.918 | S. cerevisiae deletion strains, locus YPL241C, strain CIN2, active compounds read low 1.04 | S. cerevisiae deletion strains, locus YPR135W, strain CTF4, active compounds read low 0.963 | S. cerevisiae strains, strain wild type, active compounds read low 0.995

From PubChem BioAssay AID1159580 (chemical genetic matrix, 2015)
